Compound activity (PubChem BioAssay)
Sampled rows, rich in hits. Any-hit rate of the full collection: about 7.5%.
SMN2 splice enh: SMN2 splice variant enhancement; HEK293 SMN2-luciferase splicing reporter, luminescence, 30-36 h; Potency, µM (highest dose often 46.1 µM), inactives show at the top dose activity change, positive = activation, most hits filed as activators; 210,000 compounds, 2.8% hits; note: % of control where 0% means no effect; nearly all actives have a fitted effect of over 55% in size
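qHTS luciferase splicing reporter: luminescence rises when SMN2 exon 7 is included in transfected HEK293 cells. Compound exposure lasted 30-36 h at 37C, with 4.5 mM final sodium butyrate as control, followed by a ONE-Glo read.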
ELG1 genotoxic: induces genotoxicity in HEK293T cells with luciferase-tagged ELG1. 330,000 compounds, 1.3% hits. Potency, µM (series often up to 46 µM), without a hit: at the top dose activity change, positive = activation, actives largely listed as activators. HEK293T ELG1-luciferase reporter, luminescence, 16 h; note: % of control where 0% means no effect; nearly all actives have a fitted effect of over 60% in size
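Reporter readout depends on ELG1 protein level, which increases with genetic stress. After 16 hr compound exposure at 37 °C, luciferase activity was quantified using ONE-Glo.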
NPC1 promoter act: activators of NPC1 promoter; Huh7 NPC1 promoter luciferase reporter, 24 h; Potency, µM (top dose mostly 9.22 µM), without a hit: at the top dose activation, usual class: activators; 320,000 compounds, 2.4% hits; note: % of control where 0% means no effect; nearly all actives have a fitted effect of over 60% in size
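Huh7 reporter cells (NPC1 promoter driving luciferase) are dosed with compound for 24 h at 37 °C, 5% CO2; luciferase detection reagent is then added and luminescence measured after 10 min at ambient temperature.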
Luc counter: Kinase-Glo luciferase inhibition (counter-screen); Kinase-Glo luciferase, ATP luminescence, 8 min; Q27757; 200,000 compounds, 0.28% hits; Potency, µM (highest dose often 38.3 µM), without a hit: at the highest dose activity change, negative = inhibition, usual class: inhibitors; AID 1379; note: % is set by controls: 0 for no effect and ±100 for the full control effect; nearly all actives have a fitted effect of over 60% in size
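Inhibition of Kinase-Glo luciferase light generation was assessed at 10 uM ATP in pH 7.2 imidazole buffer, with luminescence measured after eight minutes at ambient temperature.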
FLuc counter: inhibits or activates purified firefly luciferase, miR-21 counter-screen | P08659 | purified FLuc, Km substrates, luminescence inhibition | Potency, µM (series often up to 57.5 µM), for inactives: at the highest dose activity change, negative = inhibition, hits mostly inhibitors | 360,000 compounds, 6.9% hits | AID 588342;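 note: plate controls were vehicle for no effect and reference inhibitor for full effect; nearly all actives have a fitted effect of over 55% in size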
Target sequence (P08659 whole entry, looked up): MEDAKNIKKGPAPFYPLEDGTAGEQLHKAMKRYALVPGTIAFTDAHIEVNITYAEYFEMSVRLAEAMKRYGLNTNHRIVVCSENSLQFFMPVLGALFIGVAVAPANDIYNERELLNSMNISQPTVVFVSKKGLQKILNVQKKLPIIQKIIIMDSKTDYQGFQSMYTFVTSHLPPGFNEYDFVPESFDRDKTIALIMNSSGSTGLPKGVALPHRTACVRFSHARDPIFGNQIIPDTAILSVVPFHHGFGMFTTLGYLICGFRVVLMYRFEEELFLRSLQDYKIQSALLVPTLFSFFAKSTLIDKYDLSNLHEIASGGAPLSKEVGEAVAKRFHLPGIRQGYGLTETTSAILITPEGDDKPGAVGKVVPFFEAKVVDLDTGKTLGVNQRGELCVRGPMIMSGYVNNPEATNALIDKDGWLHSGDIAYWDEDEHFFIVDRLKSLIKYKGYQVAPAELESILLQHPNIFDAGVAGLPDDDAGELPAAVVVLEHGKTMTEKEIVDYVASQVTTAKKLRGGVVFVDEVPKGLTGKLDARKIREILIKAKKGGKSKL
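Purified P. pyralis luciferase, 10 nM final, with Km-level 10 uM D-luciferin and 10 uM ATP in 50 mM Tris acetate pH 7.5, 10 mM Mg acetate, 0.01% Tween-20, 0.05% BSA; 6-point qHTS titration about 60 µM downward; luminescence read.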
Rab9 promoter act: Rab9 promoter activation; Huh7 Rab9 promoter-luciferase reporter, luminescence, 24 h; Potency, µM (series often up to 9.22 µM), for the others: top-dose activation, negative = inhibition, most hits filed as activators; 320,000 compounds, 2.8% hits; note: % of control where 0% means no effect; nearly all actives have a fitted effect of over 60% in size
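Huh7 cells stably carrying Rab9 promoter–luciferase reporter, plated 1500 cells/well, compound added after 2 h and incubated 24 h at 37 °C; luciferase luminescence then read after 10 min with detection reagent.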
Active calls of the source: *; [ ] = another dose, or the depositor's remark. Calls come from the whole dose curve; as a rule, active = well fitted curve in the direction sought with a large enough effect; inconclusive = small, poorly fitted or top-dose-only effect, or another doubt; inactive = no such curve, though single readings can be large; an effect the other way counts as inactive or inconclusive. Potency is the fitted concentration of half-maximal effect.

`Cc1cc(/C=C2\C(=O)NC(=O)N(Cc3ccco3)C2=O)c(C)n1-c1ccc(O)cc1` gave ELG1 genotoxic 11%, NPC1 promoter act 5%, Luc counter -14%, FLuc counter 15µM* and Rab9 promoter act -10%.
For ClC(Cl)Br the results were SMN2 splice enh 17%.
Cc1ccc(-n2c(C)cc(/C=C3/C(=O)NC(=O)N(Cc4ccco4)C3=O)c2C)cc1 was read as SMN2 splice enh -19%, ELG1 genotoxic 1%, NPC1 promoter act 0%, Luc counter -1%, FLuc counter 19µM* and Rab9 promoter act -1%.
Screening O=C(C1CC(c2ccc(F)cc2)=NO1)N1CCC2(CC1)OCCO2 (stereo not drawn) returned SMN2 splice enh -28%, ELG1 genotoxic 21µM*, NPC1 promoter act 29%, Luc counter -3%, FLuc counter 17µM* and Rab9 promoter act inconclusive.
`CC(=O)O/C(=C1/C[C@H]2[C@@H]3CC=C4C[C@@H](OC(C)=O)CC[C@]4(C)[C@@H]3CC[C@]2(C)C1=O)C(F)(F)F` gave SMN2 splice enh -3%[9.22 µM] and Luc counter -5%[7.66 µM].
`Cc1ccc(-n2c(C)cc(/C=C3/C(=O)NC(=O)N(C)C3=O)c2C)cc1` gave SMN2 splice enh -6%, ELG1 genotoxic 1%, NPC1 promoter act -1%, Luc counter -7%, FLuc counter 0.6µM* and Rab9 promoter act -2%.
`Cc1ccc(N2C(=O)NC(=O)/C(=C\c3cc(C)n(-c4ccc(C(=O)O)cc4)c3C)C2=O)cc1` gave ELG1 genotoxic -1%, NPC1 promoter act 3%, FLuc counter -4% and Rab9 promoter act -5%.
O=C(C1CC(c2ccc(Cl)c(Cl)c2)=NO1)N1CCC2(CC1)OCCO2 (stereo not drawn) was read as SMN2 splice enh 13µM*, ELG1 genotoxic 7.3µM*, NPC1 promoter act 2.2µM*, Luc counter -3%, FLuc counter 15µM* and Rab9 promoter act 2µM*.
